Results as given in PubChem BioAssay (Tox21).
Inconclusive results are not listed. Calls of active or inactive are those of the source. Unless noted, calls come from the whole dose curve; as a rule, active = well fitted curve in the direction sought with a large enough effect in the repeat runs; inconclusive = weak or mixed curves; inactive = no such curve, though single readings can be large; an effect the other way counts as inactive or inconclusive.

Experiments:
[1] = molecular target: Acetylcholinesterase (Homo sapiens) (UniProt P22303); assay: Acetylcholinesterase (AChE) small molecule antagonists: enzyme-based qHTS assay with human liver microsomes (AID 1347399; calls by dose curve; note: nearly all actives have a fitted effect of over 60% in size); settings: Potency: qHTS inhibition; outcome: qHTS inhibition
Sequence of Acetylcholinesterase (Homo sapiens) (P22303 whole entry, looked up): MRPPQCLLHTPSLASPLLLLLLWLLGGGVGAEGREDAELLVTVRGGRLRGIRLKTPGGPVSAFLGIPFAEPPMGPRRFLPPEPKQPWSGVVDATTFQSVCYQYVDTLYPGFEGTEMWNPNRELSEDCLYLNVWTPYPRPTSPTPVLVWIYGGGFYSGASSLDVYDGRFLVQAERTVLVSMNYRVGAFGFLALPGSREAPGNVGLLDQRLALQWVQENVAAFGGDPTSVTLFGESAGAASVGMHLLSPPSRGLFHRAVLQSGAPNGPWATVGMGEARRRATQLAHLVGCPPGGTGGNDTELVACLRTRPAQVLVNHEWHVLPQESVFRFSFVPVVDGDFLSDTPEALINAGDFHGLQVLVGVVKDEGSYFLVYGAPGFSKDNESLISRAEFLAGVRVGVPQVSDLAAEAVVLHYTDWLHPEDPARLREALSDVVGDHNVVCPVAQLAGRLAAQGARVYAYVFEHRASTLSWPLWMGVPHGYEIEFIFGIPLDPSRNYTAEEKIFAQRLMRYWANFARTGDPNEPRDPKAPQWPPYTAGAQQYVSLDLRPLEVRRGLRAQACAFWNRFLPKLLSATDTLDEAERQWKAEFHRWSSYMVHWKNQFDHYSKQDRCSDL
Summary of the method: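 Recombinant human AChE (50 mU/mL in the enzyme mix) and human liver microsomes (0.25 mg/mL final) were preincubated with compound and NADPH (0.25 mg/mL final) for 30 min at 37 C. Acetylthiocholine/DTNB was then added; thiocholine was read colorimetrically after 10 min at room temperature.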

[2] = molecular target: Acetylcholinesterase (Homo sapiens) (UniProt P22303); assay: Acetylcholinesterase (AChE) small molecule antagonists: fluorescence cell-based qHTS assay (AID 1347398; calls by dose curve; note: nearly all actives have a fitted effect of over 50% in size; note: potency is the fitted concentration of half-maximal effect); settings: Potency: AChE activity; outcome: AChE activity
Summary of the method: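 Fluorimetric cell-based assay: intact SH-SY5Y cells, 30 min compound preincubation at 37 C, acetylthiocholine substrate with thiol probe Thiolite Green, 40 min RT development, fluorescence 490/520 nm.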

[3] = qHTS assay for small molecules that induce genotoxicity in human embryonic kidney cells expressing luciferase-tagged ATAD5 (AID 651632); note: nearly all actives have a fitted effect of over 15% in size
Summary of the method: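 ATAD5-luc HEK293T, 2,000 cells/well; cpd or DMSO pin-transferred; 16 hr, 37C/5% CO2; Amplite 30 min RT; luminescence.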

[4] = qHTS assay for small molecule agonists of the p53 signaling pathway - cell viability (AID 651633; calls by dose curve; note: potency is the fitted concentration of half-maximal effect; nearly all actives have a fitted effect of over 30% in size)
Summary of the method: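 Viability counter-read: CellTiter-Glo luminescence (30 min, room temperature) in the same p53RE-bla plates. These plates had been exposed to compounds for 16 h at 37 C.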

[5] = qHTS assay for small molecules that induce genotoxicity in human embryonic kidney cells expressing luciferase-tagged ATAD5 - cell viability (AID 651634; calls by dose curve; note: potency is the fitted concentration of half-maximal effect; nearly all actives have a fitted effect of over 25% in size)
Summary of the method: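 Fluorescence from CellTiter-Fluor, reporting protease activity within live cells, served as the viability read-out. HEK293T cells carrying luciferase-tagged ATAD5 had been treated with compound for 15.5 hr at 37C.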

[6] = qHTS assay for small molecule disruptors of the mitochondrial membrane potential - cell viability (AID 720634; calls by dose curve;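 note: human HepG2 liver cancer cells; series mostly up to about 83 µM; nearly all actives have a fitted effect of over 20% in size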)
Summary of the method: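 Cells: HepG2, 2,000/well, attached overnight. Compound 1 hr, 37 C/5% CO2. +m-MPI dye, +CellTiter-Glo 30 min RT. Readout: luminescence (ATP).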

[7] = qHTS assay for small molecule disruptors of the mitochondrial membrane potential (AID 720635); note: potency is the fitted concentration of half-maximal effect
Summary of the method: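 Mitochondrial membrane potential tracked with Mito-MPS dye, red aggregates (ex 540/em 590 nm) against green monomers (ex 490/em 535 nm). Compound treatment 1 hr at 37C, dye 30 min in HepG2.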

[8] = qHTS assay to test for compound auto fluorescence at 590 nm (red) in HepG2 cells (AID 720674)
Summary of the method: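 We screened compounds on adherent HepG2 cells, incubating them for an hour at 37 C in 5% CO2 before reading emission at 590 nm under 540 nm excitation; values reflect equivalence to Rose Bengal sodium fluorescence.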

[9] = qHTS assay to test for compound auto fluorescence at 535 nm (green) in HepG2 cells (AID 720675)
[10] = qHTS assay to test for compound auto fluorescence at 460 nm (blue) in HEK293 cells (AID 720678)
Summary of the method: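 Blue-channel (Ex/Em 405/460 nm) intensity measured in HEK293 cultures after overnight compound exposure at 37C; signal expressed relative to triamterene. Cells plated 2,000 per well in 10% dialyzed FBS medium and allowed 4-5 hr to attach.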

[11] = qHTS assay to test for compound auto fluorescence at 590 nm (red) in HEK293 cells (AID 720679)
Summary of the method: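 Red-channel autofluorescence (Ex/Em 540/590 nm; Rose Bengal sodium reference) was measured after overnight 37C, 5% CO2 exposure of attached HEK293 cells, 2,000 per well in medium with 10% dialyzed FBS.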

[12] = qHTS assay to test for compound auto fluorescence at 535 nm (green) in HEK293 cells (AID 720680)
[13] = qHTS assay to test for compound auto fluorescence at 460 nm (blue) in HEK293 cell free culture (AID 720681)
Summary of the method: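 Blue fluorescence (Ex 405/Em 460 nm, triamterene-equivalent) was read immediately after pin transfer of compound or DMSO into medium (DMEM, 10% FBS) without cells.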

[14] = qHTS assay to test for compound auto fluorescence at 535 nm (green) in HEK293 cell free culture (AID 720682)
Summary of the method: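 Read-out: 485/535 nm fluorescence intensity, calibrated against fluorescein. Medium only (DMEM + 10% FBS, no cells); test compound or DMSO vehicle added by pintool before plate reading.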

[15] = qHTS assay to test for compound auto fluorescence at 590 nm (red) in HEK293 cell free culture (AID 720683)
Summary of the method: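 Red-channel autofluorescence of compounds in culture medium (DMEM, 10% FBS), no cells, measured at 540/590 nm. Rose Bengal sodium is the reference fluorophore for equivalence.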

[16] = qHTS assay to test for compound auto fluorescence at 590 nm (red) in HepG2 cell free culture (AID 720684)
Summary of the method: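 Plate contents were MEM with 10% FBS plus test compound or DMSO, no cells. Fluorescence was recorded with 540 nm excitation and 590 nm emission.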

[17] = qHTS assay to test for compound auto fluorescence at 460 nm (blue) in HepG2 cell free culture (AID 720685)
Summary of the method: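 Compound (23 nL) or DMSO pinned into cell-free MEM with 10% FBS; blue fluorescence read at 405/460 nm excitation/emission, expressed as auto-fluorescence equivalency to triamterene.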

[18] = qHTS assay to test for compound auto fluorescence at 535 nm (green) in HepG2 cell free culture (AID 720686)
[19] = qHTS assay to test for compound auto fluorescence at 460 nm (blue) in HepG2 cells (AID 720687)
Summary of the method: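 Blue-channel autofluorescence (Ex/Em 405/460 nm, triamterene-equivalent) was measured after 1 hr compound exposure at 37 C, 5% CO2. Cells were HepG2, plated overnight at 37 C in MEM plus 10% FBS.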

[20] = qHTS assay to identify small molecule antagonists of the glucocorticoid receptor (GR) signaling pathway - cell viability counter screen (AID 720693); note: potency is the fitted concentration of half-maximal effect; nearly all actives have a fitted effect of over 55% in size
[21] = qHTS assay for identifying genotoxic compounds that show differential cytotoxicity against isogenic chicken DT40 cell lines with known DNA damage response pathways - wild type cell line (AID 743012); note: potency is the fitted concentration of half-maximal effect; nearly all actives have a fitted effect of over 60% in size
Summary of the method: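 Wild type DT40, 300 cells/well, ~0.5 h settle at 37 C/5% CO2; compounds in DMSO added by pintool; 40 h at 37 C/5% CO2; CellTiter-Glo, 30 min RT; luminescence.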

[22] = qHTS assay for identifying genotoxic compounds that show differential cytotoxicity against isogenic chicken DT40 cell lines with known DNA damage response pathways - Rev3 mutant cell line (AID 743014); note: potency is the fitted concentration of half-maximal effect; nearly all actives have a fitted effect of over 55% in size
[23] = qHTS assay for identifying genotoxic compounds that show differential cytotoxicity against isogenic chicken DT40 cell lines with known DNA damage response pathways - Rad54/Ku70 mutant cell line (AID 743015); note: potency is the fitted concentration of half-maximal effect; nearly all actives have a fitted effect of over 60% in size
[24] = qHTS assay to identify small molecule antagonists of the androgen receptor (AR) signaling pathway - cell viability counter screen (AID 743033; note: potency is the fitted concentration of half-maximal effect; nearly all actives have a fitted effect of over 45% in size)
[25] = molecular target: Androgen receptor (Homo sapiens) (UniProt P10275); assay: qHTS assay to identify small molecule antagonists of the androgen receptor (AR) signaling pathway (AID 743035; active = well fitted inhibition curve with a large enough effect in the signal ratio in the repeat runs, not every such curve was filed as active; the % refers to the signal ratio; note: potency is the fitted concentration of half-maximal effect)
Sequence of Androgen receptor (Homo sapiens) (P10275 whole entry, looked up): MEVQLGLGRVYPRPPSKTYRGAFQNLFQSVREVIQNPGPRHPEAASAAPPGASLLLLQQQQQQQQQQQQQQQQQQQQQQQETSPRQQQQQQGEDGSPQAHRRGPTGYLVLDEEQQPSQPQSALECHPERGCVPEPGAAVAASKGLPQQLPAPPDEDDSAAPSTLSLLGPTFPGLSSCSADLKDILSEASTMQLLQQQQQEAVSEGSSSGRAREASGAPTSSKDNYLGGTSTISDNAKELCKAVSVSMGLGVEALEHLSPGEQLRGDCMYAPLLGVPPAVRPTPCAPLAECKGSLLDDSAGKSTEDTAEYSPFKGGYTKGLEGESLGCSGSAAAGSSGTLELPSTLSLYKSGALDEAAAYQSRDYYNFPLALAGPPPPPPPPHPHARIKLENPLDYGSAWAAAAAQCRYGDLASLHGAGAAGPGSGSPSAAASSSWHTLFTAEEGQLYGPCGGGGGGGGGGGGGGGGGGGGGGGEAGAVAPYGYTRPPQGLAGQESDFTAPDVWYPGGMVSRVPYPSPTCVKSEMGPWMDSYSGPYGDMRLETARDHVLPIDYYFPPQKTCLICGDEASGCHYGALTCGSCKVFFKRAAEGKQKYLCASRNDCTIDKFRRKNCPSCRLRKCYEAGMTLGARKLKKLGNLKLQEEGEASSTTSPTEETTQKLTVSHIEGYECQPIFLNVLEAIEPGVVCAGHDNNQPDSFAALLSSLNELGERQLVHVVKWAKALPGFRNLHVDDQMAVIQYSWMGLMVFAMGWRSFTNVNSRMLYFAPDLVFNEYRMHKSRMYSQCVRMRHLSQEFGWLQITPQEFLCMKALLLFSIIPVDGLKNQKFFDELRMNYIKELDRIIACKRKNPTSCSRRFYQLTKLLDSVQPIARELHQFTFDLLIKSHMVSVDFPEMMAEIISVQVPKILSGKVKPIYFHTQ
Summary of the method: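 Fluorescence from a beta-lactamase FRET substrate (LiveBLAzer B/G, 2 h, room temperature) measured inhibition of R1881-stimulated signaling in GeneBLAzer AR-UAS-bla HEK293 cells exposed to compound for 16 h at 37C.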

[26] = qHTS assay to identify small molecule antagonists of the thyroid receptor (TR) signaling pathway - cell viability counter screen (AID 743064); note: nearly all actives have a fitted effect of over 50% in size
Summary of the method: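 GH3.TRE-Luc rat pituitary cells carrying a TRE-luciferase reporter were treated with compound plus 1 nM T3 (final) for 23.5 h at 37 °C. Viability was then read in the same wells by CellTiter-Fluor fluorescence after a further 30 min.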

[27] = qHTS assay to identify small molecule antagonists of the thyroid receptor (TR) signaling pathway (AID 743065); note: series mostly up to about 70 µM; nearly all actives have a fitted effect of over 55% in size
Summary of the method: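 Antagonism measured as loss of luciferase signal in GH3 cells stably carrying a TRE-luciferase reporter, co-treated with compound and T3 (1 nM final) for 23.5 h at 37 C. Viability was read in the same well by CellTiter-Fluor.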

[28] = system: thyroid hormone receptor (rat, GH3 cells); assay: qHTS assay to identify small molecule agonists of the thyroid receptor (TR) signaling pathway (AID 743066; calls by dose curve)
[29] = qHTS assay to identify small molecule antagonists of the estrogen receptor alpha (ER-alpha) signaling pathway - cell viability counter screen (AID 743074; calls by dose curve;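 note: HEK293 cells carrying ER-alpha-UAS-bla reporter stimulated with 17beta-estradiol; potency is the fitted concentration of half-maximal effect; nearly all actives have a fitted effect of over 45% in size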)
[30] = molecular target: Estrogen receptor (Homo sapiens) (UniProt P03372); assay: qHTS assay to identify small molecule agonists of the estrogen receptor alpha (ER-alpha) signaling pathway (AID 743075; calls by dose curve;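 note: HEK293 GripTite cells with ER-alpha and UAS-driven beta-lactamase reporter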)
Sequence of Estrogen receptor (Homo sapiens) (P03372 whole entry, looked up): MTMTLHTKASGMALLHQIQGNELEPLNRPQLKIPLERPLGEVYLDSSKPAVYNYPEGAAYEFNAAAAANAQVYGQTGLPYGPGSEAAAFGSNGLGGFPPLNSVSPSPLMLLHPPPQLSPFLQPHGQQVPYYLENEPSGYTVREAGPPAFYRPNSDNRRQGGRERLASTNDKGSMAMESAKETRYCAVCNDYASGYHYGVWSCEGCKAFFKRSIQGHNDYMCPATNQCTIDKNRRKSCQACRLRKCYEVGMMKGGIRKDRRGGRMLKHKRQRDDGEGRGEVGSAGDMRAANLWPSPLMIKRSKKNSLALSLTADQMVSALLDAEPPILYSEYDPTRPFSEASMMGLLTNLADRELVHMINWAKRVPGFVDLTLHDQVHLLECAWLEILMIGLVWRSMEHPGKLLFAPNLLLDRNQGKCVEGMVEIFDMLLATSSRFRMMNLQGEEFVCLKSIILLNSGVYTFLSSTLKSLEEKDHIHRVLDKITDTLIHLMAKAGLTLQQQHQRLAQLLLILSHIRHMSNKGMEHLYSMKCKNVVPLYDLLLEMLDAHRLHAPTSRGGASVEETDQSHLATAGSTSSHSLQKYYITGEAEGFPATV

[31] = qHTS assay to identify small molecule antagonists of the estrogen receptor alpha (ER-alpha) signaling pathway using the BG1 cell line - cell viability counter screen (AID 743081);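 note: compound given together with 17beta-estradiol as the ER stimulus; series mostly up to about 70 µM; nearly all actives have a fitted effect of over 45% in size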
[32] = molecular target: Aromatase (Homo sapiens) (UniProt P11511); assay: qHTS assay to identify aromatase inhibitors (AID 743083); note: series mostly up to about 70 µM; nearly all actives have a fitted effect of over 55% in size
Sequence of Aromatase (Homo sapiens) (P11511 whole entry, looked up): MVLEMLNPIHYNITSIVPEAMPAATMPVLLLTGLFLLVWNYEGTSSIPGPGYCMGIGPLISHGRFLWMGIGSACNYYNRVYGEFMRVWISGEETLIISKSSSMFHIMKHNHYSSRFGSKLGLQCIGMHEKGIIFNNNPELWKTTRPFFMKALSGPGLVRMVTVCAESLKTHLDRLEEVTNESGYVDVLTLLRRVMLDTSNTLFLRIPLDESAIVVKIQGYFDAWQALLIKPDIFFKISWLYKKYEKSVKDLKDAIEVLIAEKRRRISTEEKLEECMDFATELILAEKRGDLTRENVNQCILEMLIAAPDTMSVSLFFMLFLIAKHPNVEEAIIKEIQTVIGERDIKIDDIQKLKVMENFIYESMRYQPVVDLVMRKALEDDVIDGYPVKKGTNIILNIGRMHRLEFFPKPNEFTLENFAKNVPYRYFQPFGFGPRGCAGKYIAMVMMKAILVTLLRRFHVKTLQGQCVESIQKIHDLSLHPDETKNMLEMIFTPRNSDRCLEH

[33] = qHTS assay to identify aromatase inhibitors - cell viability counter screen (AID 743084)
[34] = qHTS assay to identify small molecule that activate the aryl hydrocarbon receptor (AhR) signaling pathway - cell viability counter screen (AID 743086);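 note: HepG2 liver cells carrying the AhR DRE luciferase reporter; series mostly up to about 70 µM; nearly all actives have a fitted effect of over 45% in size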
Summary of the method: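 Cytotoxicity counter screen: CellTiter-Fluor signal (30 min, 37 C) in 4000 HepG2 cells/well carrying the DRE-luciferase reporter, following 24 h compound exposure at 37 C.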

Measured: Potency

CCN(CC)CCCC(C)Nc1c2ccc(Cl)cc2nc2ccc(OC)cc12 (stereo not given)
inactive: [1]

CC(=O)Oc1ccc(C(c2ccc(OC(C)=O)cc2)c2ccccn2)cc1
inactive: [2] | [1]

CCN(CC)CCNc1ccc(CNC=O)c2sc3ccc(OC)cc3c(=O)c12
active: [2] 39900 nM
inactive: [1]

COc1cccc(-c2ccc(/C=C\CN3CCCCCC3)cc2Cl)c1
inactive: [1]
active: [2] 31600 nM

Cc1cc(O)ccc1O
active: [2] 71800 nM
inactive: [1]

Nc1ccc(C(=O)NCC(=O)O)cc1
inactive: [2] | [1]

C=CC(=O)OCCN(CC)CC
inactive: [1]

CC(=O)O[C@H]1C[C@H](O[C@H]2[C@@H](O)C[C@H](O[C@H]3[C@@H](O)C[C@H](OC4CC[C@@]5(C)C(CC[C@@H]6[C@@H]5CC[C@]5(C)[C@@H](C7=CC(=O)OC7)[C@@H](O)C[C@]65O)C4)O[C@@H]3C)O[C@@H]2C)O[C@H](C)[C@H]1O[C@@H]1O[C@H](CO)[C@@H](O)[C@H](O)[C@H]1O (stereo not given in full)
active: [4] 376 nM | [5] 750 nM | [7] 944 nM | [20] 2390 nM | [21] 2110 nM | [22] 2660 nM | [23] 2660 nM | [24] 601 nM | [25] 4250 nM | [29] 379 nM
not listed: [1] | [2]
inactive: all other assays above

S=C([S-])NCCNC(=S)[S-].[Mn+2]
inactive: [1]
